# The full data set covers some 8,800 targets. This sample favours those with a hit. About 0.5% of all pairs of compound and target were hits.
# Compound: c1cn2cc(-c3ccc4cn[nH]c4c3)nc(Nc3ccc(N4CCOCC4)cc3)c2n1 [entospletinib]
# Assay: log2 fold change, soluble protein after heating vs DMSO (PISA); higher = thermal stabilisation; K562 lysate, 10 uM; active = over 0.2 and 3.5 SD of the protein, either way, in both replicates (recomputed)
# Summary of the method: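 Thermal stability, expressed as log-two fold change relative to solvent controls, is given from duplicates. Crude K562 extract in PBS pH 7.4 with 1 mM MgCl2, at 1 mg/mL protein, was treated with 10 μM compound for 30 min and heated in aliquots for 3 min across 48°C-58°C. After pooling, adjustment to 0.5% NP-40 at 4°C and centrifugation at 21,000xg for 90 min, supernatant protein was measured by TMTpro 16plex LC-MS/MS with channel sums equalised.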
# UniProt P53396, sequence (P53396 whole entry, looked up): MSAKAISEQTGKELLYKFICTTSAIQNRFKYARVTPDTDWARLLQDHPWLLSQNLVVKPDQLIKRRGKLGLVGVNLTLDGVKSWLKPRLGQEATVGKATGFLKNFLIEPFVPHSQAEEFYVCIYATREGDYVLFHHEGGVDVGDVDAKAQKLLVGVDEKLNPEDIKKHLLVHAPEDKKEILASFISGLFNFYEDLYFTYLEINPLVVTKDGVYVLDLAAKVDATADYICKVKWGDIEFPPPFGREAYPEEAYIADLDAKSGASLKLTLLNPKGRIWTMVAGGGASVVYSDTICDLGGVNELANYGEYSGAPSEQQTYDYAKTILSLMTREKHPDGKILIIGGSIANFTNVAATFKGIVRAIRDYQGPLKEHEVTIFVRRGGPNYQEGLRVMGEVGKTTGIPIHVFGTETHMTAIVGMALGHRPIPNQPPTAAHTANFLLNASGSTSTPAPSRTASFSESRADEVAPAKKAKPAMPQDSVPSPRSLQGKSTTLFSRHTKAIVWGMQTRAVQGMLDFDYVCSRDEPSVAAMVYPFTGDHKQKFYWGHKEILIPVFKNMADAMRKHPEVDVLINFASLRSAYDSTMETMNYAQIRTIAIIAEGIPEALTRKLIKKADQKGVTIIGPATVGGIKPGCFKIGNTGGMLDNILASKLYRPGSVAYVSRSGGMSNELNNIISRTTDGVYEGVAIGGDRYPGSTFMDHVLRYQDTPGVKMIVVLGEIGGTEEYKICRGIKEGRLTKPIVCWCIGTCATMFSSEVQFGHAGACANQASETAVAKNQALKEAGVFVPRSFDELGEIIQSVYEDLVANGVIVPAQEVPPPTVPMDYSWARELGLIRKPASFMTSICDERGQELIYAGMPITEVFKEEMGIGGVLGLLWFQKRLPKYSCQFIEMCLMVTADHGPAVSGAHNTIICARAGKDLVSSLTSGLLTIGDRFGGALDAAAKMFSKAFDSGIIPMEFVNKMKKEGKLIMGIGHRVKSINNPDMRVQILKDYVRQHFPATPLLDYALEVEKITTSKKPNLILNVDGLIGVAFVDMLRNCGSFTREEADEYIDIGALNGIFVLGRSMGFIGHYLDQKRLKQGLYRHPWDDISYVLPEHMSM
# UniProt Q9BTT0, sequence (Q9BTT0 whole entry, looked up): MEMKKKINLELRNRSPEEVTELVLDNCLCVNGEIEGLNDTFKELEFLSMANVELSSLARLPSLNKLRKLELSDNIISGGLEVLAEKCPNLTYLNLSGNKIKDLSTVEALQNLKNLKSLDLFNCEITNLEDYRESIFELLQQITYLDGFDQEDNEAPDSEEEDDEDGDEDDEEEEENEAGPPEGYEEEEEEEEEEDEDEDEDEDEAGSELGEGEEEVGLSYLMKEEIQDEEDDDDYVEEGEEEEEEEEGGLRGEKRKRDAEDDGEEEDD
# UniProt Q6P1M9, sequence (Q6P1M9 whole entry, looked up): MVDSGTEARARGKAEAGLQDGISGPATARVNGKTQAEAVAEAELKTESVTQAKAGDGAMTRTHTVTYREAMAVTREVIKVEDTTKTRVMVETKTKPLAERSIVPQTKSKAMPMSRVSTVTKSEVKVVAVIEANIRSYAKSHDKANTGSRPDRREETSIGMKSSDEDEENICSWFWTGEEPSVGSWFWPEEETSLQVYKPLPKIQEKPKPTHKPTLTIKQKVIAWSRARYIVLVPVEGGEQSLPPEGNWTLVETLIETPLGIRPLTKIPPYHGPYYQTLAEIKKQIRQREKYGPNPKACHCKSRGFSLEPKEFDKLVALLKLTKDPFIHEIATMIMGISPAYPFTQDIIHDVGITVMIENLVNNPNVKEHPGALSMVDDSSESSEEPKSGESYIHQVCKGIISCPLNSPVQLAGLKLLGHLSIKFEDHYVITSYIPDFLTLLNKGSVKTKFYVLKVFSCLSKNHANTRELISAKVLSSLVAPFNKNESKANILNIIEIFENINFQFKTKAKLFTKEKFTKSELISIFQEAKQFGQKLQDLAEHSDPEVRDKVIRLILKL
# UniProt Q9BXX3, sequence (Q9BXX3 whole entry, looked up): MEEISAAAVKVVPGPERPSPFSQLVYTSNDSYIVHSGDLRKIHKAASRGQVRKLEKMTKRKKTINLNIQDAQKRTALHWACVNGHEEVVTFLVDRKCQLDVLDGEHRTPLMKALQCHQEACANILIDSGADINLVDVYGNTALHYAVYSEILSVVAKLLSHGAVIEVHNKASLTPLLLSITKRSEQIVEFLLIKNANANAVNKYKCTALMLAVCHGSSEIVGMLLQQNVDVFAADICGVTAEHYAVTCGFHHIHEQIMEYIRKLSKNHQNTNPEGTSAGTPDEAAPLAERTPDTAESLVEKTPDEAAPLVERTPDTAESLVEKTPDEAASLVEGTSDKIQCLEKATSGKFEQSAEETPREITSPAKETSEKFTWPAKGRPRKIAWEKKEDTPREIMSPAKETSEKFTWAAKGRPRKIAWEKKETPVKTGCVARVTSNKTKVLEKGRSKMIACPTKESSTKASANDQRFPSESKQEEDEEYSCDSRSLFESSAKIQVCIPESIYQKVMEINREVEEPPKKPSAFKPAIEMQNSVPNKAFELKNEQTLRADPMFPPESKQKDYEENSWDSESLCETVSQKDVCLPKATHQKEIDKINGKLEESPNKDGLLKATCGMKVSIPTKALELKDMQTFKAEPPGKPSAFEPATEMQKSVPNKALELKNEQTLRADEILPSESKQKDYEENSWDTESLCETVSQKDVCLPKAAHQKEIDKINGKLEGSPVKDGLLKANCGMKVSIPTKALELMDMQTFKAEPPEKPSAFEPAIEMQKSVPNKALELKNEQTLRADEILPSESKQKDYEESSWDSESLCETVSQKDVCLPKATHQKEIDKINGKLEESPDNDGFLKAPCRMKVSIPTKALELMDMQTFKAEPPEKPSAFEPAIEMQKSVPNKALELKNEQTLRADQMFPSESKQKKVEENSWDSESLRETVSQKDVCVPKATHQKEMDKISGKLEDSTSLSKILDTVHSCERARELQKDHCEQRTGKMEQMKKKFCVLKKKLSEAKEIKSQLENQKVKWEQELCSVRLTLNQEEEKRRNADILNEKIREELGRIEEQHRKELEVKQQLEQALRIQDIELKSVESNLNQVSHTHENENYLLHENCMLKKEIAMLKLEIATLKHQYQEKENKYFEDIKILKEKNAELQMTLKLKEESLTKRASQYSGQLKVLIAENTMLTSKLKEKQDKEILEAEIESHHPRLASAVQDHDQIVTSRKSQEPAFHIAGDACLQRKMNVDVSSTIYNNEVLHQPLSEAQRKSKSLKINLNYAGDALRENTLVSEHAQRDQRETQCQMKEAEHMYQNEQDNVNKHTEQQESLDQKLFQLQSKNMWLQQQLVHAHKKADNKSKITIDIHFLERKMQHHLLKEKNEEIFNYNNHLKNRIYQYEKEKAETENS
# UniProt Q9BT30, sequence (Q9BT30 whole entry, looked up): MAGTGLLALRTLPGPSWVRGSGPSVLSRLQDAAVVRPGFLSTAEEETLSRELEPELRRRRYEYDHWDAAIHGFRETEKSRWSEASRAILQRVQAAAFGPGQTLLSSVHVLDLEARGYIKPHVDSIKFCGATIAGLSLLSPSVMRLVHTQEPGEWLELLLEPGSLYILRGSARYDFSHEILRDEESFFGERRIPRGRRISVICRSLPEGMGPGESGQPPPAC
# UniProt Q6NXE6, sequence (Q6NXE6 whole entry, looked up): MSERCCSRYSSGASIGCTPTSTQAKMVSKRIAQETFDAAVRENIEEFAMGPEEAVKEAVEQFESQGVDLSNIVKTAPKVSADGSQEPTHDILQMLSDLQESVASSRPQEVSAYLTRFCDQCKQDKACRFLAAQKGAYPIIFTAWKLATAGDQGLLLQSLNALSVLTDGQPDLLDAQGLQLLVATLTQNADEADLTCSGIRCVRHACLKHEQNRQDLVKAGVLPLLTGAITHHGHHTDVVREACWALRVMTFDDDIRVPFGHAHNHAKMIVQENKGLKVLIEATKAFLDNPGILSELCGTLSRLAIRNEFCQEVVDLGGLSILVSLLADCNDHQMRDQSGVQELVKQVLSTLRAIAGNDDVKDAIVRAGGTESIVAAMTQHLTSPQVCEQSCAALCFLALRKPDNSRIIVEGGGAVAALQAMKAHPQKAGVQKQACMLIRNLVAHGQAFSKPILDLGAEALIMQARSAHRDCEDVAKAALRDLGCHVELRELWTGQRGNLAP
# UniProt Q13686, sequence (Q13686 whole entry, looked up): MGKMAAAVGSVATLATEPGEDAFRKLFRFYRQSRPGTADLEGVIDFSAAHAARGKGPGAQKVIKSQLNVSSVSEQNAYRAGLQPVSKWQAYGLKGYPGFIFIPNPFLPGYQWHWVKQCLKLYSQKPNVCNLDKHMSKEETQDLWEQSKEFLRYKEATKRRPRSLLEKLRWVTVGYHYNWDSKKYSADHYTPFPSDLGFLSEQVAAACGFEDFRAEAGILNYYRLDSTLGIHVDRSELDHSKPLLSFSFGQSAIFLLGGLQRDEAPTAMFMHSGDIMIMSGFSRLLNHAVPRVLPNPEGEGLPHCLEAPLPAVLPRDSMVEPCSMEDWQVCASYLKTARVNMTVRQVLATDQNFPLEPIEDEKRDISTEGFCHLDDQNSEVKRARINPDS
# UniProt P55263, sequence (P55263 whole entry, looked up): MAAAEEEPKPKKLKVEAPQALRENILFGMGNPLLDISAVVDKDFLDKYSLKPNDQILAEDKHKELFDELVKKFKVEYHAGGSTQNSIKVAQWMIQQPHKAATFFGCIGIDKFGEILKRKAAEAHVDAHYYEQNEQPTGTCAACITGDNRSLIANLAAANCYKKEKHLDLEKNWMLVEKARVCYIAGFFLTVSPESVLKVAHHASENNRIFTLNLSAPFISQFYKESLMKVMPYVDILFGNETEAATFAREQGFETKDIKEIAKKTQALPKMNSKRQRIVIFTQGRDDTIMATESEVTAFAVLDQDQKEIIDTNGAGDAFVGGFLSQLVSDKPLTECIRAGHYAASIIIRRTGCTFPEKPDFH
# UniProt P27144, sequence (P27144 whole entry, looked up): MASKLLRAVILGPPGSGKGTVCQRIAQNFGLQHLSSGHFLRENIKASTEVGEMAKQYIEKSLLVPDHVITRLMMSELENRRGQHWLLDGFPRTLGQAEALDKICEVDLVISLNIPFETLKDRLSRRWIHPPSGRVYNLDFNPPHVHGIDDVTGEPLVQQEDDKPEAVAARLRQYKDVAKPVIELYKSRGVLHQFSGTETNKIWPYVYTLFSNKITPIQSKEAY
row,Target,log2 fold change
1,ABHD13 (UniProt Q7L211),-0.12 (inactive)
2,ADD1 isoform 4 (UniProt P35611),0.056 (inactive)
3,ANKRD44 isoform 2 (UniProt Q8N8A2),-0.115 (inactive)
4,ANP32E isoform 3 (UniProt Q9BTT0),-0.095 (inactive)
5,ANXA11 (UniProt P50995),0.031 (inactive)
6,ABCC5 (UniProt O15440),-0.036 (inactive)
7,ANKRD30A (UniProt Q9BXX3),-0.135 (inactive)
8,ARMC6 (UniProt Q6NXE6),0.011 (inactive)
9,ACTG1 (UniProt K7EM38),-0.453 (inactive)
10,ANP32E (UniProt Q9BTT0),0.012 (inactive)
11,ACOX1 isoform 2 (UniProt Q15067),-0.012 (inactive)
12,ABI1 isoform 6 (UniProt Q8IZP0),-0.115 (inactive)
13,ARHGEF2 (UniProt V9GYF0),0.081 (inactive)
14,ADAR isoform 4 (UniProt P55265),0.022 (inactive)
15,ARMCX5 (UniProt Q6P1M9),0.088 (inactive)
16,ADK (UniProt P55263),-0.027 (inactive)
17,ALKBH1 (UniProt Q13686),-0.052 (inactive)
18,ACLY (UniProt P53396),0.014 (inactive)
19,ALKBH7 (UniProt Q9BT30),0.151 (inactive)
20,ACLY isoform 2 (UniProt P53396),-0.047 (inactive)
21,AIF1L (UniProt Q9BQI0),0.116 (inactive)
22,AIP (UniProt O00170),-0.003 (inactive)
23,AK4 (UniProt P27144),-0.02 (inactive)
24,ANKRD30B (UniProt Q9BXX2),0.025 (inactive)
25,ACSL1 (UniProt P33121),-0.027 (inactive)
26,AP1G2 (UniProt O75843),0.018 (inactive)
27,ABHD11 (UniProt Q8NFV4),0.05 (inactive)
28,ACSL4 (UniProt O60488),0.014 (inactive)
29,AP5B1 (UniProt Q2VPB7),0.022 (inactive)

# From the supplement of paper PMC10849652
